According to PubChem BioAssay:
Where “and” joins values, the source holds several entries; their conditions need not be identical. Equal entries are not always repeated. Calls of active or inactive are those of the source. Unless noted, how the calls were made is not given here.

What was measured:
[1] = resazurin metabolic signal in HepG2 cells – cell-based, resazurin fluorescence, 24 h, PK04 Diversity Set, profiling panel (AID 1172); settings: HepG2 viability, higher = more signal
[2] = budding yeast growth changes without added modifier – OD600, strain BY4716, 24 h, basal condition, primary screen (AID 1173); settings: S. cerevisiae BY4716 growth, OD600, 24 h; higher = more signal, called active from +8 up or from −8 down
[3] = viability profiling in MM1S myeloma cells – cell-based, resazurin fluorescence, basal, 24 h, PK04 Diversity Set, profiling panel (AID 1174); settings: higher = more signal, called active from +8 up or from −8 down;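 further: MM1S multiple myeloma cell line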
[4] = molecular target: Dihydroorotate dehydrogenase (quinone), mitochondrial (Plasmodium falciparum (isolate 3D7)) (UniProt Q08210); experiment: inhibition of P. falciparum DHODH – biochemical, C-terminal His tag, absorbance 600 nm, primary screen (AID 1175); settings: PfDHODH enzyme, DCIP absorbance 600 nm; higher = more signal, called active from +8 up or from −8 down;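 further: recombinant parasite enzyme with a five histidine tag at its C terminus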
[5] = inhibition of PAO1 biofilm formation – strain PAO1, LB-PBS medium, absorbance 600 nm, primary screen (AID 1176); settings: P. aeruginosa PAO1 growth/biofilm, A600, 12 h; higher = more signal
[6] = growth modulation of vineyard yeast isolate – strain RM11-1a, OD600, basal, 24 h, primary screen (AID 1177);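 further: cultures grown under basal conditions with no added stressor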; settings: S. cerevisiae RM11-1a growth, OD600, 24 h; higher = more signal, called active from +8 up or from −8 down
[7] = growth of efflux-deficient E. coli DRC39 – strain DRC39, OD650, 24 h, E. coli filamentation inducers, primary screen (AID 1178);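 further: growth measured as culture turbidity by optical density at 650 nm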; settings: E. coli DRC39 acrAB, higher = more signal, called active from +8 up or from −8 down
[8] = growth of efflux-deficient E. coli DRC39 – strain DRC39, OD650, 48 h, E. coli filamentation inducers, primary screen (AID 1179);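 further: screen aims at cell division blockers that make cells filament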; settings: E. coli DRC39 delta-acrAB growth, higher = more signal, called active from +8 up or from −8 down
[9] = viability profiling in RPMI8226 myeloma cells – cell-based, resazurin fluorescence, basal, 24 h, PK04 Diversity Set, profiling panel (AID 1180); settings: higher = more signal;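 further: RPMI8826 multiple myeloma cell line at 5000 cells per well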
[10] = molecular target: E3 ubiquitin-protein ligase XIAP (Homo sapiens) (UniProt P98170); experiment: small molecules binding XIAP protein – biophysical, small-molecule microarray, fluorescence 635 nm, primary screen (AID 1181); settings: higher = more signal;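 further: score merges 667 nm emission and signal to noise over triplicate slides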
[11] = test system: XIP peptide (Xip251-270) binding; experiment: XIP fragment 251-270 binding compounds – biochemical, small-molecule microarray, fluorescence 635/667 nm, 0.1 µg/mL protein, primary screen (AID 1182); settings: fluorescent protein binding, 635 nm, higher = more signal, called active from +8 up or from −8 down
[12] = test system: XIP peptide (Xip251-270); experiment: compounds binding XIP fragment 251-270 – biochemical, small-molecule microarray, fluorescence 635/667 nm, 0.5 µg/mL protein, primary screen (AID 1183); settings: fluorescence 635 nm, higher = more signal
[13] = blood-stage malaria parasite viability loss – strain 3D7, DAPI fluorescence, 100 nL, primary screen (AID 1184);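 further: parasites grown inside human red blood cells in medium with human serum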; settings: P. falciparum 3D7 growth, 3 d, higher = more signal
[14] = molecular target: Homeobox protein Hox-A13 (Mus musculus) (UniProt Q62424); experiment: disruptors of Hoxa13 oligonucleotide interaction – biochemical, fluorescence polarization, labeled oligonucleotide, primary screen (AID 1185); settings: Hoxa13:DNA binding, 15 min, higher = more signal, called active from +8 up or from −8 down
Chain of Homeobox protein Hox-A13 (Mus musculus) (Q62424 whole entry, looked up): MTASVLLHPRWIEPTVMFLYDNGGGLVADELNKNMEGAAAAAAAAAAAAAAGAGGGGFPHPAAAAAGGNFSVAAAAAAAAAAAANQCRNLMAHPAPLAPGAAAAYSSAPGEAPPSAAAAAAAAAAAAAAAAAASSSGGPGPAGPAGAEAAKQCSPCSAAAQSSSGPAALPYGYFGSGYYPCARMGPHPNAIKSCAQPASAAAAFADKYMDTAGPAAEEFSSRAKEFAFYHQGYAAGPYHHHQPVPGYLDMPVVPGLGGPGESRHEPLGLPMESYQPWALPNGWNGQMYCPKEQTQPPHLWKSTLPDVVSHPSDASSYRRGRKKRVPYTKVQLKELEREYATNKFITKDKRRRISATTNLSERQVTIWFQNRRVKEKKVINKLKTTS

Chain of Dihydroorotate dehydrogenase (quinone), mitochondrial (Plasmodium falciparum (isolate 3D7)) (Q08210 whole entry, looked up): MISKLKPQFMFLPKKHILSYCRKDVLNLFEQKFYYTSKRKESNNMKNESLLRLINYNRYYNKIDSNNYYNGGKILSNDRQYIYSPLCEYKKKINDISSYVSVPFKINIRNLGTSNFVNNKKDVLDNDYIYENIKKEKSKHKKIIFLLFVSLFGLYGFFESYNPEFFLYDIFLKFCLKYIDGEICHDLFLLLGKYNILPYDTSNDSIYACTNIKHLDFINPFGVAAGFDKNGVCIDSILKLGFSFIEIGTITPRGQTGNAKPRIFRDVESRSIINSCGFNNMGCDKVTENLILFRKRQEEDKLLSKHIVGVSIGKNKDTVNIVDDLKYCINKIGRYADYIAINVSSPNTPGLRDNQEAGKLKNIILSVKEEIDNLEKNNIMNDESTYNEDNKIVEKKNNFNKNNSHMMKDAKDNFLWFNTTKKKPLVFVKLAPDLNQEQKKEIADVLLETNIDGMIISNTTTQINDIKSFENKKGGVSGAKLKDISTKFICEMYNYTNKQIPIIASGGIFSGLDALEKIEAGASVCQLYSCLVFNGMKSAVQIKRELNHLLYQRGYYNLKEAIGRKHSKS
Chain of E3 ubiquitin-protein ligase XIAP (Homo sapiens) (P98170 whole entry, looked up, the tested form may be a part): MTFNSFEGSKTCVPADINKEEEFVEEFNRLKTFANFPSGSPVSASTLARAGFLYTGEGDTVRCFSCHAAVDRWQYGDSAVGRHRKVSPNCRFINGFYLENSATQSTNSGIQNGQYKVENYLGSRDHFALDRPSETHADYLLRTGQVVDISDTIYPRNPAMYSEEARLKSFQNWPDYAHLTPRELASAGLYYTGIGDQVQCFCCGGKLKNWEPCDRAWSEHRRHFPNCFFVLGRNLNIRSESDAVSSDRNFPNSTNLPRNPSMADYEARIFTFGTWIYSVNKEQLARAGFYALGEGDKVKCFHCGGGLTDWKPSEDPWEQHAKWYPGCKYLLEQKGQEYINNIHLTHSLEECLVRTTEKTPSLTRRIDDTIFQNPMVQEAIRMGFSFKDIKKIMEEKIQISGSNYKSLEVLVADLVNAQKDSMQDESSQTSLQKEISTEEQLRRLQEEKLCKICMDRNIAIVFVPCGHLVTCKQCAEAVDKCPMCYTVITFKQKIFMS

| SMILES | z-score [1] | z-score [2] | z-score [3] | composite z-score [4] | z-score [5] | z-score [6] | z-score [7] | z-score [8] | z-score [9] | composite z-score [10] | composite z-score [11] | composite z-score [12] | z-score [13] | z-score [14] |
| --- | --- | --- | --- | --- | --- | --- | --- | --- | --- | --- | --- | --- | --- | --- |
| CCOC(=O)[C@H](Cc1ccccc1)NC(=O)CCC1CC(OC(=O)NCc2cccc3ccccc23)CC2(CCCC(COC(=O)NCCCN3CCCC3=O)O2)O1 (stereo not given in full) | 0.968 | -1.78 (inactive) | 1.07 (inactive) | -1.19 (inactive) | 0.639 (inactive) | -0.697 (inactive) | -0.35 (inactive) | -0.209 (inactive) | 1.75 | -0.336 | 0.684 (inactive) | 0.351 | -1.63 | -4.68 (inactive) |
| CCN1C(=O)[C@H]2[C@H]3[C@H](O)[C@H](O)CC(=NOC)[C@@H]3CC[C@H]2C1=O | 0.146 | -1.88 (inactive) | 0.0831 (inactive) | -0.581 (inactive) | 0.924 (inactive) | -0.458 (inactive) | 0.759 (inactive) | 0.953 (inactive) | 0.0325 | 0.487 | -0.397 (inactive) | 0.774 | 0.638 | 1.98 (inactive) |
| CO[C@H]1COC(=O)[C@H](C)NC(=O)CC=C[C@@H](C)[C@H](OC)COC(=O)CC=C[C@@H]1C | 0.322 | 0.278 (inactive) | 0.845 (inactive) | 0.804 (inactive) | -0.519 (inactive) | 1.18 (inactive) | 0.901 (inactive) | -0.959 (inactive) | 0.636 | 0.234 | 0.195 (inactive) | 0.394 | 0.459 | -0.298 (inactive) |
| CO[C@@H]1COC(=O)CC=C[C@H](C)COC(=O)[C@H](C)NC(=O)CC=C[C@H]1C | 0.496 | 0.699 (inactive) | 0.859 (inactive) | 1.09 (inactive) | -0.531 (inactive) | 1.25 (inactive) | 0.365 (inactive) | -0.896 (inactive) | 0.74 | -0.0936 | -0.0437 (inactive) | 0.195 | -0.233 | -0.16 (inactive) |
| COC(=O)C1=C(C)N(Cc2ccccc2)C2=C3C(=O)N(c4ccccc4)C(=O)[C@@H]3[C@@](O)(C(=O)OC)C(=O)N2[C@@H]1c1ccccc1 | 0.941 and 0.879 | -1.31 (inactive) and -2.61 (inactive) | 0.463 (inactive) and 1.02 (inactive) | -0.0764 (inactive) and -0.563 (inactive) | -0.847 (inactive) | -0.305 (inactive) and -1.62 (inactive) | 0.284 (inactive) and 1.07 (inactive) | -0.23 (inactive) and 1.2 (inactive) | 0.698 and 0.334 | 0.122 and 0.0178 | 0.357 (inactive) and 0.908 (inactive) | 0.673 and 0.243 | -0.441 and 0.347 | -3.12 (inactive) and -0.385 (inactive) |
| CC(C)=NO[C@@H](C)c1cc(-c2c(C)cc(C)cc2C)no1 | -0.18 | -2.48 (inactive) | 0.672 (inactive) | -2.98 (inactive) | 0.499 (inactive) | -0.395 (inactive) | -0.328 (inactive) | -2.9 (inactive) | 0.0684 | 0.0251 | -0.386 (inactive) | 0.303 | -0.876 | 0.387 (inactive) |
| Cc1ccc(S(=O)(=O)N[C@H]2COC(=O)[C@@H](C)COC(=O)[C@H](C)NC(=O)CC=C[C@H]2C)cc1 | 0.949 | -0.878 (inactive) | 0.799 (inactive) | -0.0791 (inactive) | -0.814 (inactive) | -0.233 (inactive) | 0.45 (inactive) | -0.166 (inactive) | 1.23 | -0.43 | 0.0287 (inactive) | -0.188 | -0.208 | -0.0362 (inactive) |
| COC(=O)C1=C(C)N(Cc2ccccc2)C2=C3C(=O)N(C)C(=O)[C@@H]3[C@@](O)(C(=O)OC)C(=O)N2[C@@H]1c1ccccc1 | 0.498 and -1.16 | -0.816 (inactive) and -1.23 (inactive) | 0.92 (inactive) and -0.281 (inactive) | -0.105 (inactive) and -0.613 (inactive) | -0.27 (inactive) and 0.0039 (inactive) | -0.544 (inactive) and -2.42 (inactive) | 0.448 (inactive) and -0.0247 (inactive) | 0.275 (inactive) and 0.0957 (inactive) | 0.922 and -0.377 | -0.0622 and -0.0848 | 0.214 (inactive) and -0.566 (inactive) | 0.0447 and 0.0893 | 0.557 and 0.251 | -1.2 (inactive) and -0.234 (inactive) |
| COC(=O)CC=C[C@@H](C)[C@@H](CO)NS(=O)(=O)c1ccc(C)cc1 | 0.553 and -0.369 | 0.909 (inactive) and -1.39 (inactive) | 0.0323 (inactive) and -0.548 (inactive) | 0.581 (inactive) and -0.0189 (inactive) | 0.013 (inactive) and 0.204 (inactive) | -0.214 (inactive) and -0.162 (inactive) | -0.0056 (inactive) and 0.413 (inactive) | -0.214 (inactive) and 0.297 (inactive) | 0.519 and -0.314 | -0.275 and 0.0656 | -0.468 (inactive) and 0.212 (inactive) | 0.169 and 0.315 | -0.106 and 0.0276 | 0.0308 (inactive) and -1.12 (inactive) |
| CCCNC(=O)OC[C@H]1O[C@H](CCON=C(C)CCC(=O)OC[C@H]2O[C@H](C#Cc3ccccc3)C=C[C@@H]2Oc2ccc(C)cc2)C=C[C@@H]1Oc1ccc(OC)cc1 | 0.462 | 0.889 (inactive) | -0.0269 (inactive) | -0.754 (inactive) | -0.066 (inactive) | 0.432 (inactive) | 0.715 (inactive) | 0.565 (inactive) | 0.75 | 0.0408 | -0.238 (inactive) | -0.439 | -2.1 | -0.983 (inactive) |
| Cc1cc2c(nc1C)CCCN2CC(O)CN1CCCc2nc(-c3ccc(Br)cc3)ccc21 (stereo not given) | -0.366 and -0.367 | -7.09 (inactive) and -1.64 (inactive) | -0.959 (inactive) and -0.771 (inactive) | 1.95 (inactive) and 1.18 (inactive) | -0.257 (inactive) and -0.0569 (inactive) | 1.37 (inactive) and 0.795 (inactive) | -0.342 (inactive) and 0.458 (inactive) | -0.752 (inactive) and 0.0169 (inactive) | 0.0199 and -0.821 | 1.1 and 1.9 | 1.5 (inactive) and 4.73 (inactive) | 0.719 and 0.327 | -0.614 and 0.112 | -7.89 (inactive) and -7.9 (inactive) |
| C[C@@H]1CN2[C@@H](CC[C@@H](C)[C@@H]2c2ccc(Br)cc2)C(=O)O1 | 0.0519 and -0.598 | 0.214 (inactive) and -2.02 (inactive) | 0.475 (inactive) and -0.181 (inactive) | 0.694 (inactive) and -1.1 (inactive) | -0.188 (inactive) and 0.417 (inactive) | 0.999 (inactive) and -1.13 (inactive) | 0.322 (inactive) and 0.819 (inactive) | -1.32 (inactive) and -0.313 (inactive) | 0.967 and -0.0883 | 0.118 and 0.166 | -0.0537 (inactive) and -1.1 (inactive) | -0.252 and 0.581 | -0.218 and 0.559 | 0.101 (inactive) and -0.0592 (inactive) |
| COC(=O)C1=C(C)N(Cc2ccccc2)C2=C3C(=O)CCC[C@@H]3[C@@](O)(C(=O)OC)C(=O)N2[C@@H]1c1ccccc1 | 0.444 and 0.105 | -2.18 (inactive) and -2.94 (inactive) | 0.478 (inactive) and 0.111 (inactive) | -0.13 (inactive) and -0.103 (inactive) | -0.847 (inactive) | -0.387 (inactive) and -0.728 (inactive) | 0.875 (inactive) and 0.548 (inactive) | 0.37 (inactive) and 0.0908 (inactive) | 0.74 and 0.619 | -0.0601 and -0.0118 | 0.995 (inactive) and 0.0397 (inactive) | 0.135 and -0.554 | 0.0894 and 0.169 | -0.77 (inactive) and -1.47 (inactive) |
| O=c1n(-c2ccccc2)c(=O)n2n1CC[C@@H]1C(=NOC[C@@H](O)COCc3ccco3)[C@H]3O[C@H]3[C@@H](O)[C@@H]12 | -0.618 and -0.581 | -0.428 (inactive) and 0.804 (inactive) | 0.467 (inactive) and -0.453 (inactive) | -2.79 (inactive) and 0.389 (inactive) | 0.413 (inactive) and -0.455 (inactive) | -0.37 (inactive) and 0.962 (inactive) | -0.417 (inactive) and 0.0343 (inactive) | -0.802 (inactive) and -0.756 (inactive) | 0.0942 and -0.433 | -0.0085 and -0.434 | 0.0643 (inactive) and 0.158 (inactive) | 0.0433 and -0.0465 | -1.77 and -0.681 | -0.683 (inactive) and -1.44 (inactive) |
| COC(=O)C1=C(C)N(Cc2ccccc2)[C@]23O[C@](C(=O)OC)(C(=O)N2[C@@H]1c1ccccc1)[C@H]1CCCC(=O)[C@H]13 | -0.483 and -0.852 | -2.15 (inactive) and -0.0243 (inactive) | 0.167 (inactive) and 0.867 (inactive) | 0.149 (inactive) and -3.24 (inactive) | 0.39 (inactive) and -0.692 (inactive) | -0.186 (inactive) and -0.402 (inactive) | -0.321 (inactive) and -1.18 (inactive) | -0.204 (inactive) and -1.38 (inactive) | -0.327 and -0.466 | 0.0548 and -0.16 | 0.472 (inactive) and 0.134 (inactive) | -0.0169 and 0.279 | 0.0733 and -0.727 | -4.3 (inactive) and 0.514 (inactive) |
